Rows were chosen to be rich in hits. Some 2.8% of all compounds tested hit in one or more screens of this group.
Pol eta inh – qHTS for Inhibitors of Polymerase Eta. Potency, µM (doses to about 114 µM), for inactives: top-dose activity change, negative = inhibition, actives largely listed as inhibitors. recombinant Pol eta, fluorescent DNA replication assay. AID 588591, 2011. 390,000 tested, 1.2% active; note: potency is the fitted concentration of half-maximal effect; % is set by controls: 0 for no effect and ±100 for the full control effect
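Pol eta (10 nM) was preincubated with compounds for 15 min at room temperature, after which fluorescent replication substrate (50 nM final) was added to start the reaction. Fluorescence was read kinetically at 0 and 10 min.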
WRN helicase inh – qHTS for Inhibitors of WRN Helicase | WRN helicase unwinding, fluorescent forked duplex, kinetic | Potency, µM (top dose mostly 114 µM), inactives show top-dose activity change, negative = inhibition, hits mostly inhibitors | 360,000 tested, 0.46% active | AID 651768, 2012; note: potency is the fitted concentration of half-maximal effect; % is set by controls: 0 for no effect and ±100 for the full control effect; nearly all actives have a fitted effect of over 55% in size
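Kinetic red-fluorescence monitoring (525/598 nm) tracks WRN helicase activity after 100 nM fluorophore-quencher forked duplex and 2 mM ATP are added to 20 nM enzyme pretreated 15 min at room temperature with compound.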
Pol beta inh – qHTS Assay for Inhibitors of DNA Polymerase Beta; P06746; Pol beta primer extension/strand displacement, fluorescence kinetic; Potency, µM (top dose mostly 114 µM), without a hit: at the top dose activity change, negative = inhibition, actives largely listed as inhibitors; 340,000 tested, 1.3% active; AID 485314, 2010; note: potency is the fitted concentration of half-maximal effect; % is set by controls: 0 for no effect and ±100 for the full control effect
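Kinetic readout of DNA synthesis with strand displacement by Pol beta. Compound and 10 nM enzyme sit 15 min at room temperature; 50 nM substrate starts the reaction, read immediately and at 10 min.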
Pol iota inh – qHTS for Inhibitors of Polymerase Iota; DNA polymerase iota (Homo sapiens), Q9UNA4; 390,000 tested, 1% active; Potency, µM (top dose mostly 115 µM), without a hit: at the top dose activity, negative = inhibition, most hits filed as inhibitors; Pol iota fluorescent replication assay, 10 min; note: potency is the fitted concentration of half-maximal effect
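Fluorescent replication assay read twice, at 0 min and 10 min after adding 50 nM (final) substrate. Enzyme (10 nM) and compounds were first incubated 15 min at room temperature; enzyme-free buffer wells were negative controls.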
PI5P4K alpha inh – qHTS for Inhibitors of phosphatidylinositol 5-phosphate 4-kinase (PI5P4K); Phosphatidylinositol 5-phosphate 4-kinase type-2 alpha (Homo sapiens), P48426; PI5P4Kalpha enzyme, ADP-Glo luminescence, 60 min; active compounds read low; max response, %; 330,000 tested, 1.2% active; AID 652105, 2013; active = max response of -50% or lower; inconclusive = between -30% and -50%; inactive = -30% or higher; note: value at the top dose of about 77 µM; % is set by controls: 0 for no effect and ±100 for the full control effect
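qHTS, 1536-well: enzyme/substrate mix, compound by pin tool, 5 microM ATP final; RT 60 min; ADP-Glo reagents 1 (45 min) then 2 (30 min); luminescence.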
Pol kappa inh – qHTS for Inhibitors of Polymerase Kappa | DNA polymerase kappa (Homo sapiens), Q9UBT6 | purified Pol kappa, fluorescent DNA synthesis assay, 10 min | Potency, µM (series often up to 107 µM), for inactives: top-dose activity, negative = inhibition, hits mostly inhibitors | 400,000 tested, 0.53% active | AID 588579, 2011; note: potency is the fitted concentration of half-maximal effect; % is set by controls: 0 for no effect and ±100 for the full control effect
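50 nM final substrate added after 15 min RT preincubation of 10 nM Pol kappa with compound; fluorescence read at 0 and 10 min.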
* hit, by the source's call; ? = inconclusive; . = no result given; [ ] = remark or other dose. Unless noted, calls come from the whole dose curve; as a rule, active = well fitted curve in the direction sought with a large enough effect; inconclusive = small, poorly fitted or top-dose-only effect, or another doubt; inactive = no such curve, though single readings can be large; an effect the other way counts as inactive or inconclusive.

SMILES	Pol eta inh	WRN helicase inh	Pol beta inh	Pol iota inh	PI5P4K alpha inh	Pol kappa inh
O=C1N=C(N2CCN(c3ccccc3)CC2)S/C1=C/c1ccco1	-16%	-9%[11.6 µM]	?	45µM*	-23	?
N#C/C(=C\c1ccc(-c2cccc(C(F)(F)F)c2)o1)C(=O)Nn1cnnc1	-16%	?	7%	-12%	-1	-4%
Cc1ccc2nc(N3C(=O)C(O)=C(C(=O)c4ccc(C)o4)C3c3ccc(O)cc3)sc2c1 (stereo unspecified)	?	-2%	.	?	-58*	-16%
NC(CCCCCP(=O)(c1ccccc1)c1ccccc1)C(=O)O (stereo unspecified)	0%	-33%	18µM*	79µM*	-21	-26%
CCOc1ccc2oc(=O)cc(CN3CCN(c4cc(C)ccc4C)CC3)c2c1	-3%	.	23%	0%	.	-16%
COC(=O)CCC/C=C1/SCC(NC(=O)c2ccccc2)C1=O (stereo unspecified)	?	-24%	2%	45µM*	-27	-14%
CN1CCC[C@H]1CCNc1ccc2c(=O)c3ccccc3n(C)c2c1	?	?	.	28µM*	-4	?
O=C(/C=C/c1ccco1)OCn1nnc2ccccc2c1=O	-5%	-3%	20µM*	29%	3	-4%
CCc1cccc2c(C(O)c3c[nH]c4ccccc34)c[nH]c12 (stereo unspecified)	.	.	.	28%	.	-11%
COc1cc(C2CC(=O)c3c(O)cc(O)cc3O2)ccc1O (stereo unspecified)	-24%	3%	?	24%	-2	11%
Cc1cccc(OCC(=O)Nc2ccc(C(=O)Nc3ccccc3C(=O)O)cc2)c1	-16%	-1%	.	.	-52*	.
CC(=O)OCCNc1cc(N2CCN(C)CC2)c2noc3c2c1C(=O)c1ccccc1-3	-18%	-29%	1%	52%	-6	-22%
O=C(O)CSc1ncnc2sc3c(c12)CCCC3	-3%	?	-6%	43%	-58*	-1%
O=C1NC(=S)SC1=Cc1cc(Br)ccc1O	50µM*	?	.	?	-77*	-15%
Cc1ccc(S(=O)(=O)/N=C2\C=C(Nc3ccc(O)cc3)C(=O)c3ccccc32)cc1	?	?	.	45µM*	-15	-38%
CCOC(=O)c1ccc(NC(=O)CSc2nnc(-c3ccncc3)n2-c2ccccc2)cc1	0%	.	2.2µM*	-19%	.	-10%[60.1 µM]
CCOC(=O)[C@@H]1[C@H]2COc3ccccc3[C@H]2N2C(=O)N(c3ccc(Cl)cc3)C(=O)[C@]12C	-14%	-9%	6%	?	1	-22%
O=C(COC(=O)c1ccccc1OCc1ccccc1Cl)NC1CC1	-3%	5%	20µM*	13%	5	-1%
CCOc1ccc(NC(=O)Cn2sc3nc(C)cc(C)c3c2=O)cc1	-13%	20µM*	1%	?	-71*	-13%
Cc1c(C(=O)N2CCN(c3ccccc3)CC2)sc2nc3n(c(=O)c12)CCC3	4%	-2%	?	19%	1	-3%
O=C(O)Cc1ccc2c(c1)Cc1cccnc1O2	-12%	5%	.	.	-6	.
COc1ccc(NC(=O)Cn2nnc(C(=O)NCCc3ccccc3)c2N)c(OC)c1	35µM*	-1%[11.6 µM]	-25%	?	0	-8%

Screening results from PubChem.
